Reference: PubChem BioAssay AID1276 (Columbia University Molecular Screening Center, 2008)
Screen size: about 190,000 compounds; about 2,000 (1.1%) were called active. Only a selection was taken, and actives are over-represented in it overall. Unmarked numbers belong to inactive results.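 Rule for the calls: active = activation above a set limit, based on mean plus 3 SD of controls (cut at about 140% in these data); inconclusive = one replicate above the limit, the other below; inactive = the rest.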

Assay: APP 5'UTR reporter signal increase – luciferase, SH-SY5Y cells, primary screen (AID 1276)
Settings: SH-SY5Y APP 5'UTR luciferase reporter, luminescence; at 2 µM; stronger effect = higher value; zero percent = DMSO vehicle wells

| SMILES | activation |
| --- | --- |
| COc1cc(SC)ccc1C(=O)Nc1nc(C)cs1 | 57.9% |
| COc1ccc(Cc2nnc(N/N=C/c3ccccc3O)[nH]c2=O)cc1OC | -85.9% |
| O=C(OCc1ccc([N+](=O)[O-])cc1)c1ccccn1 | -1.07% |
| Cc1ccc(Nc2nc(-c3ccc(O)cc3O)cs2)nc1 | 151% (active) |
| CCOC(=O)c1sc(NC(=O)c2ccncc2)nc1C | 7.58% |
| COc1cccc(N(C(=O)C2COc3ccccc3O2)C(C(=O)NC2CCCCC2)c2ccc(O)cc2)c1 (stereo not given) | -0.98% |
| CC(NCc1nc2ccccc2n1C)C12CC3CC(CC(C3)C1)C2 (stereo not given) | 9.64% |
| CC1(C)CC(=O)C=C(N2CCOCC2)C1 | 6.79% |
| O=C(COC(=O)[C@H](Cc1ccccc1)NC(=O)c1cccs1)Nc1cc(F)ccc1F | 12.5% |
| O=C(Nc1ccc(F)cc1)N1CCCC(c2nc3c(nnn3Cc3ccccc3Cl)c(=O)[nH]2)C1 (stereo not given) | -4.96% |
| C=CCNC(=S)N1CCN(CCN=Cc2c(C)[nH]n(-c3ccc([N+](=O)[O-])cc3)c2=O)CC1 | 1.34% |
| O=C(c1cnn2ccccc12)N1CCc2ccccc21 | 145% (active) |
| CC(=O)c1ccc(-c2nnc(CCC(=O)N(C)Cc3cnc4ccccn34)o2)s1 | -5.43% |
| COc1ccccc1CNC(=O)c1ccc(SC)cc1OC | -5.82% |
| O=C(Cc1ccccc1)NNC(=O)C1CCN(c2ncccn2)CC1 | 18.4% |
| Cc1cccc(C(=O)N2CCCN(C(=O)c3cccc(C)c3)CC2)c1 | 2.21% |
| Cc1cccc(N(CC(=O)Nc2ccc(-c3nc4ccc(C)cc4s3)cc2)S(C)(=O)=O)c1 | 104% |
| OCC1(CCOc2ccccc2)CCN(Cc2cn[nH]c2-c2ccccc2)CC1 | 7.79% |
| CN(C)S(=O)(=O)c1ccc2oc(SCC(=O)Nc3ccccc3F)nc2c1 | 135% (active) |
| O=c1oc2ccccc2cc1-c1csc(Nc2ccc(O)cc2)n1 | 61% |
| CC1CCCC(NC(=O)COC(=O)[C@@H]2CC(O)CN2S(=O)(=O)c2ccc3c(c2)OCCO3)C1C (stereo not given in full) | 11.6% |
| Cc1cc([N+](=O)[O-])ccc1NC1CCCC1 | -0.84% |
| O=C(Cc1ccc(F)cc1)N/N=C/c1ccc2c(c1)OCO2 | 42.8% |
| c1ccc2sc(NN=C3CCCC3)nc2c1 | 193% (active) |
| CCCC(=O)Nc1cccc(-c2cn3ccsc3n2)c1 | 20.7% |
| Cc1ccc(-c2nc3ccccc3[nH]2)cc1NC(=O)c1sc2ccccc2c1Cl | -3.21% |
| COc1ccc(-n2c(C)cc(C(=O)CSc3nnc(-c4cccs4)o3)c2C)cc1 | -0.59% |

| SMILES | activation |
| --- | --- |
| Cc1cc(C)n(Cc2cnc(N3CCOCC3)s2)n1 | 22.6% |
| CCc1cccc(CC)c1NC(=O)COc1ccccc1C(=O)c1cc(C#N)c(=O)n(C2CCCCC2)c1 | 12.3% |
| O=C(N/N=C/c1cc2c(cc1Br)OCO2)C1COc2ccccc2O1 (stereo not given) | -5.77% |
| O=C(c1cccc(N2CCCC2=O)c1)N1CCOCC1 | 10.7% |
| CC(CC(=O)O)CC(=O)NNC(=O)c1cccc(Br)c1 (stereo not given) | 7.74% |
| CCC(=O)Oc1cccc(C(=O)Nc2ccc(-c3nnc(-c4ccco4)o3)cc2)c1 | 92.5% |
| COc1ccc(OC)c(C(=O)CSc2nnc(-c3cccs3)o2)c1 | -1.75% |
| O=C(CN1CCN(c2ncccn2)CC1)Nc1ccccc1C(F)(F)F | -6.86% |
| COc1ccc(-c2nc(-c3ccccc3)no2)c(OC)c1 | 139% (active) |
| S=C(NCc1ccco1)Nc1ccc2c(c1)OCCO2 | 18.6% |
| O=C(O)Cc1sc(-c2ccccc2)nc1-c1cccs1 | 2.54% |
| COc1ccc(C(=O)Nc2ccc3c(c2)OCO3)cc1OC | 35.6% |
| CN1CCN(c2ccc(NC(=O)c3ccc4c(c3)OCCO4)cc2Cl)CC1 | 144% (active) |
| Cc1ncc(CC(=O)n2cc(C(=O)c3cc(Cl)ccc3O)cn2)s1 | 6.84% |
| c1ccc(Nc2nc(N3CCOCC3)c3ccccc3n2)cc1 | 7.27% |
| Cc1ccc(N=Cc2c(O)n(-c3nccs3)c(=O)c3ccccc23)c(C)c1 | 11.8% |
| O=C(NCc1nnc(SCC(=O)N2CCCc3ccccc32)o1)c1ccccc1F | -9.96% |
| Cc1cccc(-n2c(C)cc(/C=N/NC(N)=S)c2C)c1 | -0.81% |
| COc1ccc(CCNc2nc(-c3cccc(NC(C)=O)c3)cs2)cc1OC | 13% |
| COc1cc(Cl)c(C)cc1NC(=O)[C@@H]1CCCN1C(=O)c1cccs1 | -25.6% |
| CCc1ccc(-c2cc(C(=O)NN3CCN(C)CC3)c3ccccc3n2)cc1 | 47.9% |
| O=C(Nc1nc(-c2ccc(-c3ccccc3)cc2)cs1)c1cnccn1 | 11% |
| Cc1ccc(NC(=S)N2CCN(c3ncccn3)CC2)cc1C | 2.51% |
| CC1CN/C(=C\C(=O)c2ccc(Br)cc2)C(=O)N1 (stereo not given) | 138% (active) |
| C=CCn1c(CCNC(=O)c2cccs2)n[nH]c1=S | -1.77% |
| O=C(Nc1ccc2c(c1)OCCO2)C1CCCN(c2ncccn2)C1 (stereo not given) | 159% (active) |
| CC(C)CC(=O)NC(=S)NCc1ccccc1 | 9.6% |

| SMILES | activation |
| --- | --- |
| Nc1nc(NCCCN2CCOCC2)nc(Nc2ccccc2)c1[N+](=O)[O-] | -12.2% |
| O=S(=O)(NCC1CCCO1)c1cnc(Cl)c(Cl)c1 (stereo not given) | 1.68% |
| NC(=NC(=O)c1ccccc1)N1CCOCC1 | 9.73% |
| CCOC(=O)CSc1nnc(-c2ccc([N+](=O)[O-])cc2)o1 | 5.38% |
| COc1cccc(-n2c(=S)[nH]c3c(oc4ccccc43)c2=O)c1 | 23% |
| Cc1ccccc1Nc1nc(N)nc(CSc2nnc3ccccn23)n1 | 59.9% |
| N=C1C(c2nc3ccccc3s2)=C(O)CN1NC(=O)c1ccc([N+](=O)[O-])cc1 | 150% (active) |
| O=C(NCCOc1ccccc1)c1ccccc1 | 123% |
| Fc1ccc2nc(N3CCCCC3)sc2c1 | 112% |
| c1ccc(-c2noc(-c3cccs3)n2)nc1 | 209% (active) |
| CCc1nc2ccccc2c(C(=O)OC2CCCCC2=O)c1C (stereo not given) | 2.83% |
| COc1cc([N+](=O)[O-])ccc1NC(=S)N1CCN(c2ccccn2)CC1 | -4.93% |
| COc1cccc(/C=C/C(=O)Nc2ccc3c(c2)OCCO3)c1 | 168% (active) |
| Cc1coc(C)c1C(=O)CC1(O)C(=O)N(C)c2ccc(Cl)cc21 (stereo not given) | 12.3% |
| Cc1ccc(C(=O)NNC(=O)c2cccs2)cc1 | 38.8% |
| CCOC(=O)CCCN1CC(O)=C(c2nc3ccccc3s2)C1=N | -7.28% |
| CCCCOc1ccc(C(=O)NCC(=O)OCC(=O)N2CCN(S(=O)(=O)c3ccc(C)cc3C)CC2)cc1 | -1.98% |
| COc1ccc(C2CC(c3ccccc3)=NN2C(=O)COC(=O)COc2ccccc2)cc1 (stereo not given) | 0.61% |
| CC(NC(=O)Nc1ccc2c(c1)OCO2)c1ccncc1 (stereo not given) | 12.1% |
| COC(=O)c1cc2n(n1)CCCNC2=O | -7.46% |
| N/C(=N\OC(=O)c1ccc([N+](=O)[O-])cc1)c1ccccn1 | 149% (active) |
| CCn1c2ccccc2c2cc(CC(N)=O)ccc21 | -15% |
| CCNc1nc(-c2cc3ccccc3o2)cs1 | 188% (active) |
| CCC(C)NC(=O)Cn1nc(C(F)(F)F)c2c1CCC2 (stereo not given) | -3.33% |
| Cc1ccc(-c2cn3cc([N+](=O)[O-])ccc3n2)cc1 | 120% |
| CCOc1ccc2nc(C(=O)N3CCCC(C)C3)sc2c1 (stereo not given) | 158% (active) |
